High-throughput results deposited in PubChem by National Center for Advancing Translational Sciences (NCATS).
Most compounds without a hit are left out; they make up all but 9.4% or so of the library.
ELG1 repair inh: qHTS screen for small molecules that inhibit ELG1-dependent DNA repair in human embryonic kidney (HEK293T) cells expressing luciferase-tagged ELG1; HEK293T ELG1-luciferase reporter, luminescence, 16 h; DNA damage induced by 5-fluorouridine; Potency, µM (doses to about 46.1 µM), actives largely listed as inhibitors; hit rate 2.3% among 330,000; AID 504467, 2011; further: nearly all actives have a fitted effect of over 55% in size
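HEK293T cells expressing luciferase-tagged ELG1 (2,000/well) received 5-Fluorouridine plus compound or DMSO for 16 hr at 37 °C. Luciferase was read by ONE-Glo luminescence after 30 min at room temperature.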
SMN2 splice up: qHTS Assay for Enhancers of SMN2 Splice Variant Expression | hit rate 2.8% among 210,000 | HEK293 SMN2-luciferase splicing reporter, luminescence, 30-36 h | AID 1458, 2008 | Potency, µM (top dose mostly 46.1 µM), hits mostly activators; further: nearly all actives have a fitted effect of over 55% in size
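qHTS luciferase splicing reporter: luminescence rises when SMN2 exon 7 is included in transfected HEK293 cells. Compound exposure lasted 30-36 h at 37C, with 4.5 mM final sodium butyrate as control, followed by a ONE-Glo read.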
Rab9 prom act: qHTS Assay for Rab9 Promoter Activators. Potency, µM (doses to about 9.22 µM), actives largely listed as activators. Huh7 Rab9 promoter-luciferase reporter, luminescence, 24 h. hit rate 2.8% among 320,000; further: nearly all actives have a fitted effect of over 60% in size
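Huh7 cells stably carrying Rab9 promoter–luciferase reporter, plated 1500 cells/well, compound added after 2 h and incubated 24 h at 37 °C; luciferase luminescence then read after 10 min with detection reagent.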
ELG1 genotox: qHTS screen for small molecules that induce genotoxicity in human embryonic kidney (HEK293T) cells expressing luciferase-tagged ELG1. AID 504466, 2011. hit rate 1.3% among 330,000. HEK293T ELG1-luciferase reporter, luminescence, 16 h. Potency, µM (series often up to 46 µM), most hits filed as activators; further: nearly all actives have a fitted effect of over 60% in size
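ELG1-luciferase HEK293T cells, 2,000/well; compound pinned in; 16 hr, 37 °C, 5% CO2; ONE-Glo, 30 min RT; luminescence on CCD imager.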
NPC1 promoter act: qHTS Assay for NPC1 Promoter Activators | Potency, µM (titrated, usually from 9.22 µM), most hits filed as activators | AID 485313, 2010 | Huh7 NPC1 promoter luciferase reporter, 24 h | hit rate 2.4% among 320,000; further: nearly all actives have a fitted effect of over 60% in size
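Luminescence read-out of NPC1 promoter-driven luciferase in stably transfected Huh7 cells; compounds delivered in DMSO and left 24 h at 37C, 5% CO2, qHTS titration format.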
FLuc modulator: qHTS profiling assay for firefly luciferase inhibitor/activator using purifed enzyme and Km concentrations of substrates (counterscreen for miR-21 project). purified FLuc, Km substrates, luminescence inhibition. AID 588342, 2011. Potency, µM (highest dose often 57.5 µM), hits mostly inhibitors. hit rate 6.9% among 360,000; further: nearly all actives have a fitted effect of over 55% in size
Target sequence (P08659 whole entry, looked up): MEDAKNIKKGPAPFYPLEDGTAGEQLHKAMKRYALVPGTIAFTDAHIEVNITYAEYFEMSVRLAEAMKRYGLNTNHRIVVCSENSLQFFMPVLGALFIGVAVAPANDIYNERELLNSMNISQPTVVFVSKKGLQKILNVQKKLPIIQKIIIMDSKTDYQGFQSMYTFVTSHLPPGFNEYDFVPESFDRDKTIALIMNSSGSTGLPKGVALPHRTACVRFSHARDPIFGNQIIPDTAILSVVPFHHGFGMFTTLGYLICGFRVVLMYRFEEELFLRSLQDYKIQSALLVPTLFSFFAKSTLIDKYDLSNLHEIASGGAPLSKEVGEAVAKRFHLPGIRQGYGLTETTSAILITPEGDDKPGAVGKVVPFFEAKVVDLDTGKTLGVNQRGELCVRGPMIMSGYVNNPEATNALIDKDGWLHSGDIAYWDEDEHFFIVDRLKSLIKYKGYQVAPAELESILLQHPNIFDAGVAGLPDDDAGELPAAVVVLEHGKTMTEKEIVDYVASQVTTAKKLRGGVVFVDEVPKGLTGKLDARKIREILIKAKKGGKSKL
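Purified P. pyralis luciferase, 10 nM final, with Km-level 10 uM D-luciferin and 10 uM ATP in 50 mM Tris acetate pH 7.5, 10 mM Mg acetate, 0.01% Tween-20, 0.05% BSA; 6-point qHTS titration about 60 µM downward; luminescence read.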
Each line names hits and unclear results; the compound was inactive in the other large screens. The call rests on the fitted dose curve; in most records, active means well fitted curve in the direction sought with a large enough effect; inconclusive means small, poorly fitted or top-dose-only effect, or another doubt; inactive means no such curve, though single readings can be large; an effect the other way counts as inactive or inconclusive.

COc1ccc(C(=O)Oc2ccc3c(-c4ccc(OC)cc4)cc(=O)oc3c2)cc1	none (no result: ELG1 repair inh, Rab9 prom act, ELG1 genotox, NPC1 promoter act, FLuc modulator)
O=C(O)c1ccc(Cl)c(S(=O)(=O)Nc2cccc(C(=O)Nc3cccc(C(F)(F)F)c3)c2)c1	FLuc modulator 15µM
O=C(Nc1nnc(-c2cccs2)s1)c1cccc(F)c1	ELG1 repair inh inconclusive, SMN2 splice up 8.91µM, Rab9 prom act 0.891µM, ELG1 genotox inconclusive, NPC1 promoter act 1.78µM, FLuc modulator inconclusive
COc1ccc(/C=N/NC(=O)CNC(=O)c2cccs2)cc1	FLuc modulator 15.1µM
CCOC(=O)Cc1csc(NC(=O)/C=C/c2ccc(Cl)cc2)n1	FLuc modulator 2.4µM (no result: SMN2 splice up)
Cc1cccc(NC(=O)CSc2nc(=O)n(CCN3CCOCC3)c3c2CCC3)c1C	none (no result: ELG1 repair inh, SMN2 splice up, Rab9 prom act, ELG1 genotox, NPC1 promoter act)
CC(C)(C)c1ccc(S(=O)(=O)c2cnc(SCC(=O)Nc3ccc4c(c3)OCCO4)[nH]c2=O)cc1	FLuc modulator 11µM (no result: ELG1 repair inh, Rab9 prom act, ELG1 genotox, NPC1 promoter act)
COc1cccc(N2CCN(C(=O)c3cnc4c(-c5ccc(F)cc5)c(C)nn4c3C)CC2)c1	none (no result: ELG1 repair inh, SMN2 splice up, Rab9 prom act, ELG1 genotox, NPC1 promoter act)
COc1cccc(-c2cn3ncsc3n2)c1	FLuc modulator 15µM (no result: ELG1 repair inh, Rab9 prom act, ELG1 genotox, NPC1 promoter act)
NCS(=O)(=O)O	none (no result: ELG1 repair inh, Rab9 prom act, ELG1 genotox, NPC1 promoter act, FLuc modulator)
Cc1ccc(-n2nc(C)c3c(-c4cccs4)c(C#N)c(N)nc32)cc1	ELG1 repair inh 12.6µM, FLuc modulator inconclusive
CCc1nnc(NS(=O)(=O)c2ccc(N/C=C\C(=O)c3ccc4ccccc4c3)cc2)s1	FLuc modulator inconclusive
O=C(Nc1ccc(F)c(F)c1)c1cc(S(=O)(=O)NCc2ccc3c(c2)OCO3)ccc1F	none (no result: ELG1 repair inh, SMN2 splice up, Rab9 prom act, ELG1 genotox, NPC1 promoter act)
COc1cc(OC)c(C(=O)Nc2cccc3ccccc23)cc1OC	ELG1 repair inh inconclusive, FLuc modulator 19µM (no result: SMN2 splice up)
O=C(OCc1ccccc1)c1ccc(-c2nnn(Cc3ccccc3F)n2)cc1	none (no result: ELG1 repair inh, Rab9 prom act, ELG1 genotox, NPC1 promoter act)
COc1cccc(CNCc2cccn2-c2nnc(N3CCN(c4ccccc4)CC3)s2)c1	none (no result: ELG1 repair inh, SMN2 splice up, Rab9 prom act, ELG1 genotox, NPC1 promoter act)
CCOC(=O)c1c(C)n(OCc2ccccc2)c2ccc3c(no[n+]3[O-])c12	none
NC(=O)C1CCN(c2nc(-c3ccc4ccccc4c3)cs2)CC1	ELG1 repair inh inconclusive, Rab9 prom act inconclusive, NPC1 promoter act 2µM, FLuc modulator 12µM (no result: SMN2 splice up)
CCC(=O)N1CCc2cc(S(=O)(=O)NC(CC(C)C)C(=O)Nc3cc(C)ccc3OC)ccc21 (configuration not stated)	none (no result: ELG1 repair inh, Rab9 prom act, ELG1 genotox, NPC1 promoter act)
Cc1cccc2cc(CN(CC3CCCO3)C(=S)Nc3ccccc3)c(=O)[nH]c12 (configuration not stated)	ELG1 repair inh 16µM
CCc1nc(-c2cc3ccc(C)cc3[nH]c2=O)no1	ELG1 repair inh inconclusive, SMN2 splice up inconclusive, Rab9 prom act inconclusive, ELG1 genotox inconclusive, FLuc modulator 15.1µM
COc1cc(/C=N/Nc2ccc(Cl)c(C(=O)O)c2)ccc1OC(=O)c1ccco1	NPC1 promoter act inconclusive, FLuc modulator inconclusive
Cc1cc(C(=O)COC(=O)c2ccc(Br)o2)c(C)n1Cc1ccco1	ELG1 repair inh inconclusive, Rab9 prom act 3.2µM, ELG1 genotox inconclusive, FLuc modulator 2.7µM
C=C(C)Cn1c(=O)c2c(nc3n2CCCN3CCc2ccccc2)n(C)c1=O	ELG1 repair inh 16µM (no result: SMN2 splice up)
Cc1nn(-c2ccccc2)c2nc(N)c(C#N)c(-c3ccc(F)cc3)c12	ELG1 repair inh inconclusive
Cc1c(C(=O)NCc2ccccc2Br)oc2c1-c1[nH]ncc1CC2	none (no result: ELG1 repair inh, SMN2 splice up, Rab9 prom act, ELG1 genotox, NPC1 promoter act)
Oc1c(C(c2ccccc2)N2CCOCC2)sc2nc(-c3ccco3)nn12 (configuration not stated)	none (no result: ELG1 repair inh, SMN2 splice up, Rab9 prom act, ELG1 genotox, NPC1 promoter act)
CC(/C=C/c1ccc(N(C)C)cc1)=N/N=C1/NC(=O)CC(C(=O)Nc2ccc(Cl)cc2)S1 (configuration not stated)	ELG1 repair inh inconclusive, SMN2 splice up inconclusive, FLuc modulator 7.6µM
